Bioassay records deposited in PubChem by National Center for Advancing Translational Sciences (NCATS).
PI5P4Ka inh: blocks human PI5P4K alpha kinase activity | P48426 | PI5P4Kalpha enzyme, ADP-Glo luminescence, 60 min; hits give low values | max response, % | 1.2% of 330,000 active; active means max response of -50% or lower; inconclusive means between -30% and -50%; inactive means -30% or higher; further: value at the top dose of about 77 µM
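PI5P4Kalpha ADP-Glo assay; 5 microM ATP final; 60 min RT reaction; HEPES pH 7.4/EGTA/CHAPS, 5% DMSO; controls lacking substrate or enzyme; luminescent end-point.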
BAZ2B block: BAZ2B (human) inhibition. 4.4% of 360,000 active. Potency, µM (highest dose often 114 µM), actives largely listed as inhibitors. Q9UIF8. AID 504333. AlphaScreen BAZ2B-H3K14Ac peptide displacement; further: nearly all actives have a fitted effect of over 60% in size
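AlphaScreen displacement: compounds (up to 110uM) incubated 30 min at room temperature with a preformed 50 nM BAZ2B/50 nM biotinylated H3K14Ac peptide complex in PBS pH 7.4 with Tween-20. Donor and acceptor beads at 10 ug/mL final added, 20 min light-protected before reading.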
JMJD2A Tudor: blocks the human JMJD2A Tudor domain. AlphaScreen JMJD2A-Tudor / H3K4me3 peptide binding. Potency, µM (doses to about 114 µM), actives largely listed as inhibitors. 4.4% of 390,000 active. O75164; further: nearly all actives have a fitted effect of over 50% in size
KDM4E inh: inhibitors of human JMJD2E histone demethylase; B2RXH2; JMJD2E catalytic domain, FDH-coupled NADH fluorescence (FDH is formaldehyde dehydrogenase); Potency, µM (doses to about 57.1 µM), hits mostly inhibitors; 1.6% of 230,000 active; active means well fitted inhibition curve with a large enough effect, not every such curve was filed as active; inconclusive means small, poorly fitted or top-dose-only effect, or another doubt; inactive means no such curve, though single readings can be large or run the other way; further: nearly all actives have a fitted effect of over 50% in size
HP1b chromo inh: HP1-beta chromodomain-methylated histone interaction inhibition | 0.56% of 390,000 active | AID 540317 | P83916 | AlphaScreen HP1-beta / biotin-H3K9me3 peptide binding | Potency, µM (titrated, usually from 114 µM), usual class: inhibitors; further: nearly all actives have a fitted effect of over 70% in size
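AlphaScreen: HP1-beta (50 nM) preformed 30 min with biotin-H3(1-18)K9me3 peptide (50 nM) in PBS pH 7.4, 0.01% Tween-20. Compound added for 30 min at RT, then streptavidin donor/nickel chelate acceptor beads (10 ug/mL) for 30 min.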
L3MBTL1 inh: L3MBTL1 (human) inhibition. Q9Y468. AlphaScreen L3MBTL1–H3K9me1 peptide binding. Potency, µM (titrated, usually from 57.1 µM), actives largely listed as inhibitors. 0.66% of 230,000 active. AID 485360; further: nearly all actives have a fitted effect of over 60% in size
Target sequence (Q9Y468 whole entry, looked up): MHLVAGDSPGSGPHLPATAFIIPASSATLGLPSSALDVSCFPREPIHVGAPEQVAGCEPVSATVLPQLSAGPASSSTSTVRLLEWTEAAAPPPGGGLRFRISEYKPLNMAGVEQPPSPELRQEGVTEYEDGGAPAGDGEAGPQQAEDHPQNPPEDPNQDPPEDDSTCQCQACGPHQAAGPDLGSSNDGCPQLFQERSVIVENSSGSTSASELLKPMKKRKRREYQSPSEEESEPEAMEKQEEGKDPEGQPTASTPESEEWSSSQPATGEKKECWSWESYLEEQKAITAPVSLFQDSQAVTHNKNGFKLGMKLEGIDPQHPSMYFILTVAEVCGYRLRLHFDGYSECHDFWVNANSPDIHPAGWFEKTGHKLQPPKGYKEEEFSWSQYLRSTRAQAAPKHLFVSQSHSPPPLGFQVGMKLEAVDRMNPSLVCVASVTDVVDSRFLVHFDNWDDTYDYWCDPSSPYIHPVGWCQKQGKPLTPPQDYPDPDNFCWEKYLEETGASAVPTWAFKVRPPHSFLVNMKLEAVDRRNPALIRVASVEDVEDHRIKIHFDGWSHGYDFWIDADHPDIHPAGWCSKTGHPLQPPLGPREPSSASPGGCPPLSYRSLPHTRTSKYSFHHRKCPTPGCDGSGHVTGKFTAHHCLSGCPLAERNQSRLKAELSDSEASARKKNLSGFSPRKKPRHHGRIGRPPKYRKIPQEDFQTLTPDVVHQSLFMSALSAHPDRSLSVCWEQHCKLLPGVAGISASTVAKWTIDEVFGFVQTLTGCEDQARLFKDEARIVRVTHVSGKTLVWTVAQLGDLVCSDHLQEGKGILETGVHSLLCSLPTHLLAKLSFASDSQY
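First, the protein-peptide complex forms for 30 min at room temperature (L3MBTL1 50 nM, biotinylated H3K9me1 peptide 75 nM). Next, compounds are pin-transferred and incubated 30 min. Finally, AlphaScreen beads are added and read after 30 min.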
Hits are given with their value; 0 = inactive; ? = inconclusive; - = no result given; [ ] = remark or other dose. Sampled rows, rich in hits. Any-hit rate of the full collection: about 5.7%. Unless noted, the call rests on the fitted dose curve; in most records, active means well fitted inhibition curve with a large enough effect; inconclusive means small, poorly fitted or top-dose-only effect; inactive means no such curve, though single readings can be large or run the other way.

SMILES	PI5P4Ka inh	BAZ2B block	JMJD2A Tudor	KDM4E inh	HP1b chromo inh	L3MBTL1 inh
NP(=O)(Oc1ccccc1)c1ccccc1 (stereo unspecified)	0	-	0	-	0	-
COC(=O)c1ccc(NS(=O)(=O)NC(=O)c2cn(C)c3ccccc23)cc1	0	?	0	-	0	-
CN(C)P(=NC(=S)c1cccn1C)(N(C)C)N(C)C	-	?	40µM	0	0	-
Nc1c2c(nc3sc4c(c13)CCCCC4)CCCC2	0	0	0	0	0	0
CN1C(=O)NC(=O)/C(=C\c2ccc([N+](=O)[O-])o2)C1=O	-102.3	35.5µM	15.8µM	?	25.1µM	10µM
COc1ccc(CN2CCN(C(=O)Cc3ccccc3)CC2)cc1OC	0	-	-	-	-	-
c1ccc(C[C@@H](c2ccccc2)N2CCCCC2)cc1	-	-	-	0	-	-
Cc1c(N=Nc2c(O)n(Cc3ccccc3)c(=O)[nH]c2=O)c(=O)n(-c2ccccc2)n1C	0	10µM	20µM	7.1µM	0	?
COc1ccc(CN2CCN(C(=O)Cc3ccccc3)CC2)cc1Br	0	?	25µM	-	?	0
O=C(O)c1ccccc1-c1ccc(C=C2C(=O)N(c3ccccc3)C(=S)N(c3ccccc3)C2=O)o1	?	71µM	50µM	-	0	0[2.29 µM]
C=C(CC1(C(C)NP(=O)(c2ccccc2)c2ccccc2)CC1)c1ccccc1 (stereo unspecified)	-	-	-	0	-	-
Cc1ccc(Cl)cc1N1CCN(C(=O)C2CCN(Cc3nc(-c4ccc(Cl)cc4)oc3C)CC2)CC1	-	8.91µM	?	-	0	-
CCn1c(O)c(/C=N/NC(=O)c2ccccc2)c(=O)n(CC)c1=S	0	?	0	?	0	-
Cc1cc(/C=C2/C(=O)NC(=O)N(C)C2=O)c(C)n1-c1ccccc1	0	0	0	0	0	0
CN1[C@@H]2CC[C@H]1CC(OC1c3ccccc3CCc3ccccc31)C2 (stereo partly specified)	0	0	79.4µM	0	0	0
CCN(CC)C(=O)c1ccc2c(c1)C1C(Cl)C(Sc3ccccc3[N+](=O)[O-])CC1C(C(=O)O)N2 (stereo unspecified)	-59	20µM	?	?	11µM	14µM
CCN(CC1CCCN(CCc2cccc(OC)c2)C1)C(=O)c1ccc(COC)o1 (stereo unspecified)	0	0	0	-	0	-
NCC[C@H](O)C(=O)N[C@H]1C[C@@H](N)[C@@H](O[C@H]2O[C@@H](CN)[C@@H](O)[C@@H](O)[C@@H]2N)[C@@H](O[C@H]2O[C@@H](CO)[C@@H](O)[C@@H]2O)[C@@H]1O	-	-	-	0	-	-
Cn1c(O)c(C(c2ccccn2)c2c(O)n(C)c(=S)[nH]c2=O)c(=O)[nH]c1=S	0	50µM	79µM	?	0	0
O=C(Nc1ccc(Oc2ccc(Cl)cc2)c(Cl)c1)c1cc(I)cc(I)c1O	-55	?	79µM	-	0	-
COc1ccc(N2C(=O)/C(=C/c3ccc(OC)c(OC)c3)C(=O)NC2=S)cc1	-54	0	56µM	-	?	0
O=CN1CCCCC1C1CC[C@H]2CCCCN2C1 (stereo partly specified)	-	-	-	0	-	-
O=C(N/N=C/C1C(=O)NC(=S)N(c2ccccc2)C1=O)c1cc(Br)c(O)c(Br)c1 (stereo unspecified)	-95.6	0	10µM	22.4µM	0	12.6µM
CN1C(=O)NC(=O)/C(=C/c2ccc(C(=O)O)cc2)C1=O	?	0	0[11.4 µM]	0	0	-
CN(C)c1ccc(CN2CCc3nc(N4CCN(c5ccccn5)CC4)ncc3C2)cc1	-	25µM	35µM	-	28µM	-
SMILES	PI5P4Ka inh	BAZ2B block	JMJD2A Tudor	KDM4E inh	HP1b chromo inh	L3MBTL1 inh
CN1C(=O)NC(=O)/C(=C/c2ccc([N+](=O)[O-])o2)C1=O	-82.4	50.1µM	22.4µM	?	50.1µM	25.1µM
CC1(C)C(=O)[C@@H]2OC2[C@@]2(C)C1CC(O)[C@]1(C)C2CC[C@@]2(C)C(c3ccoc3)OC(=O)C3OC312 (stereo partly specified)	-	-	-	0	-	-
C=CCc1c(C)[nH]c(=S)c(C#N)c1C	?	0	5µM	?	0	0
C[n+]1c(-c2ccccc2)c2cc(N)ccc2c2ccc(N)cc21	0	39.8µM	?	-	0	-
C[C@H]1C[C@H](C)C(=O)[C@@H]([C@H](O)CC2CC(=O)NC(=O)C2)C1	-	-	-	0	-	-
O=C(Nc1ccc(OC(F)(F)F)cc1)Oc1ccccc1N1CCCCC1	0	0	0	?	0	-
COc1ccccc1CNCCc1cccc(Cl)c1	0	-	-	-	-	-
COc1ccc(N2C(=O)/C(=C/c3ccc(C)o3)C(=O)NC2=S)c(OC)c1	?	50µM	50µM	-	0	0[2.29 µM]
N#Cc1ccc(C(=O)N2CCN(c3nc4ccc(F)cc4s3)CC2)cc1	-	0	0	-	0	-
COc1ccc(F)cc1CN1CCN(C(=O)CCC(=O)Nc2nnc(CC(C)C)s2)CC1	0	0	0	-	0	-
CCOc1ccccc1N1C(=O)NC(=O)/C(=C/c2ccc3c4c(cccc24)CC3)C1=O	-64	50µM	79µM	?	0	0
Cc1ccc(N=Cc2c(O)n(-c3ccc(C)cc3)c(=O)[nH]c2=O)cc1	0	-	0	-	0	-
CCOC(=O)CSCCOc1ccc(C=C2C(=O)NC(=O)NC2=O)cc1OC	?	?	0	?	0	0
O=C(O)Cc1cnc[nH]1	0	-	7.08µM	14.1µM	0	-
C[C@]12CC[C@H]3[C@@H](CCC4C[C@H](O)CC[C@@]43C)[C@@H]1CC[C@@H]2O (stereo partly specified)	-	-	-	0	-	-
Clc1ccc(Sc2oc(/C=N/n3cnnc3)cc2Br)cc1	0	0	89µM	0	0	0
CCOc1ccc(N2C(=O)/C(=C/c3ccco3)C(=O)NC2=S)cc1	-82	28µM	0.79µM	-	1.6µM	0[2.29 µM]
CCN1CCN(Cc2ccc(C)cc2)CC1	-	0	0	0	0	0
CN1C2CC(OC(=O)C(CO)c3ccccc3)CC1C(O)C2 (stereo unspecified)	-	-	-	0	-	-
O=C(Cn1cc(C(=O)c2ccccc2)c2ccccc21)Nc1ccc(Br)cc1	-	0	0	-	0	-
COc1cc(C(=O)OCc2cc(=O)c(O)co2)ccc1OC(F)F	0	?	0	-	0	-
COc1cc(C=C2C(=O)NC(=O)NC2=O)ccc1O	0	0	0	0	0	0
COc1ccccc1N=Nc1ccc(N)c(C)c1	0	35.5µM	44.7µM	-	?	-
COc1ccc(-n2c(C)cc(C(=O)C[N+]34CCN(CC3)CC4)c2C)cc1	0	?	0	22µM	0	-
COc1cccc(N2C(=O)CC(=O)NC2=O)c1	-	0	0	0	0	0
Oc1ccc2c3c1O[C@H]1c4oc5ccccc5c4C[C@@]4(O)C(C2)N(CC2CC2)CCC314 (stereo partly specified)	-	-	-	0	-	-
CCCCCSc1cc(OC)c(CCN(C)C)cc1OC	0	45µM	?	0	?	0
